Test results from PubChem BioAssay AID588342 (National Center for Advancing Translational Sciences (NCATS), 2011).
Screen size: about 360,000 compounds; about 25,000 (6.9%) were called active. Inconclusive results (about 9%) are left out. Many of the other results were omitted from the sample, so actives are more common in it than they were. Unmarked numbers belong to inactive results. Calls follow the shape of the dose curve; as a rule, active = well fitted inhibition curve with a large enough effect; inconclusive = small, poorly fitted or top-dose-only effect; inactive = flat fitted curve, though single readings scatter.

The compounds below were run against Luciferin 4-monooxygenase (Photinus pyralis) (UniProt P08659) (assay: qHTS profiling assay for firefly luciferase inhibitor/activator using purifed enzyme and Km concentrations of substrates (counterscreen for miR-21 project)). Conditions: purified FLuc, luminescence inhibition; series mostly up to 57.5 µM; activity change, negative = inhibition: at the top concentration.
Luciferin 4-monooxygenase (Photinus pyralis), sequence (P08659 whole entry, looked up): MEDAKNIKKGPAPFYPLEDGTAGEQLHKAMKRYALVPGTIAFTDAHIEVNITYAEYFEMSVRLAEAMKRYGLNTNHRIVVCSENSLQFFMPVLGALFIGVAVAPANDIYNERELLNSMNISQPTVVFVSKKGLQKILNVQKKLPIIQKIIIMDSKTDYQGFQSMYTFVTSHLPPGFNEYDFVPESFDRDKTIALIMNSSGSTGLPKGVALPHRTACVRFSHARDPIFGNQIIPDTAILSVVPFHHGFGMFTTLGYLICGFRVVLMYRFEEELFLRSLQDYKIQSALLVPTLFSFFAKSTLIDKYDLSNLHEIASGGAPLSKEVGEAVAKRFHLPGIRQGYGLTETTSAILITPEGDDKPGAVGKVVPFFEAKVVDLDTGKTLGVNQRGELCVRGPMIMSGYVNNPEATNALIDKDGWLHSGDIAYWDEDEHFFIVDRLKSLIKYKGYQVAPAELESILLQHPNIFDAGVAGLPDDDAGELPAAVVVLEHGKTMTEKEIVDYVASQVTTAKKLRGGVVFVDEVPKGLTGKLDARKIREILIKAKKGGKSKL
How it was run: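 Biochemical qHTS of compounds, final roughly 60 µM downward over six points, against 10 nM purified firefly luciferase using Km concentrations of substrates (10 uM D-luciferin, 10 uM ATP) in Tris acetate pH 7.5 buffer; luminescence output.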
Also: nearly all actives have a fitted effect of over 55% in size.
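For activity change, negative = inhibition in this document: plate controls were vehicle for no effect and reference inhibitor for full effect.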
Potency is read from the fitted curve at half-maximal effect.

For Cc1ccc(CN2CCCn3nc(C(=O)NCc4ccccc4Cl)cc3C2=O)cc1, which “activity change, negative = inhibition” value is on record?
Its value is -10.7%.

CCc1ccc(NC(=O)C(=O)NNC(=O)c2cccs2)cc1 was tested. Which Potency did it give?
Its Potency is 16.9 µM (active).

For N#C/C(=C(/O)COC(=O)COc1ccc(Cl)cc1)c1nc2ccccc2[nH]1, which “activity change, negative = inhibition” value is on record?
Its value is -0.937%.

Which “activity change, negative = inhibition” value does the source give for COC(=O)[C@H](CCSC)NC(=O)Nc1ccc(OC)cc1 here?
Its value is 0.815%.

Which Potency does the source give for COc1ccc(-c2nn(-c3ccccc3)cc2/C=C\C(=O)Nc2ccc(C(=O)O)cc2)cc1 here?
Its Potency is 15.1 µM (active).

CN1C(=O)c2ccc(NC(=O)C3CCCCC3)cc2C1=O was tested. Which “activity change, negative = inhibition” value did it give?
Its value is -1.5%.

Which “activity change, negative = inhibition” value does the source give for Cn1c(=O)c(=O)n(C)c2cc(NC(=O)c3ccccc3Br)ccc21 here?
The value was 4.88%.

For O=C(Nc1ccc(S(=O)(=O)Nc2nccs2)cc1)c1cc(-c2ccncc2)nc2ccccc12, which “activity change, negative = inhibition” value is on record?
Its value is -10.6%.

Which “activity change, negative = inhibition” value does the source give for O=C(/C=C/c1ccccc1)N1CCN(Cc2cc(=O)n3nc(-c4ccccc4F)sc3n2)CC1 here?
Its value is 3.3%.

For CC1CCCN(c2cc3c(cc2F)c(=O)c(S(=O)(=O)c2cccc(Cl)c2)cn3Cc2ccccc2)C1 (stereo unspecified), which “activity change, negative = inhibition” value is on record?
Its value is 1.02%.

Cc1ccc(C)c(NC(=O)CN(C)C(=O)c2ccc3ncsc3c2)c1 was tested. Which “activity change, negative = inhibition” value did it give?
The value was -10.6%.

Oc1ccc(/C=N/N(Cc2ccccc2)c2ccccc2)cc1 was tested. Which “activity change, negative = inhibition” value did it give?
The value was -17.6%.

For CN(C)Cc1c(C#N)c2ccccc2n1C, which “activity change, negative = inhibition” value is on record?
Its value is 1.17%.

Which “activity change, negative = inhibition” value does the source give for COCCNC(=O)c1cc(-c2cccc(Cl)c2)on1 here?
The value was -4.38%.

Which “activity change, negative = inhibition” value does the source give for COc1cc2c(=O)c(S(=O)(=O)c3ccc(C(C)C)cc3)cn(Cc3ccccc3C)c2cc1OC here?
The value was -1.62%.

With Cc1cccc(OCC(=O)Nc2ccc(NC(=O)c3ccco3)c(C)c2)c1 as the compound, how does the “activity change, negative = inhibition” value read?
The value was 1.53%.

How did the “activity change, negative = inhibition” value turn out when Cc1ccc(Cl)cc1N1CCN(C(=O)c2cnc3c(-c4ccc(F)cc4)c(C)nn3c2C)CC1 was run?
Its value is 0.594%.

With Cc1ccc(Cl)cc1NC(=O)CSc1nccn1C as the compound, how does the “activity change, negative = inhibition” value read?
The value was -1.57%.

O=c1c(NCc2cccs2)nccn1-c1ccccc1 was tested. Which “activity change, negative = inhibition” value did it give?
The value was -13.3%.

Cc1ccc(C)c2sc(NC(=O)c3ccc(S(=O)(=O)N4CCCC4)cc3)nc12 was tested. Which “activity change, negative = inhibition” value did it give?
The value was -4.28%.

With Cc1nn(-c2ccccc2)c(C)c1/C=C/C(=O)OC(C)C(N)=O (stereo unspecified) as the compound, how does the “activity change, negative = inhibition” value read?
Its value is 0.623%.

Which Potency does the source give for Cc1cc(-c2ccccc2)n2nc(C)c(-c3ccccc3)c2n1 here?
The Potency was 16.9 µM (active).

Which “activity change, negative = inhibition” value does the source give for CCOC(=O)c1oc2ccc(S(=O)(=O)n3nc(-c4ccccc4OC)cc3N)cc2c1C here?
The value was -2.26%.

O=C(Nc1ccc2c(c1)OCCO2)c1cnccn1 was tested. Which Potency did it give?
Its Potency is 12 µM (active).

How did the “activity change, negative = inhibition” value turn out when CCCCNC(=O)CSc1nc2cc3c(cc2c(=O)n1CCCCCC(=O)NCc1ccc2c(c1)OCO2)OCO3 was run?
Its value is 0.542%.

With Cc1c2cnn(-c3ccccc3)c(=O)c2c(C)n1C(C)C(=O)Nc1ccc(Br)cc1F (stereo unspecified) as the compound, how does the “activity change, negative = inhibition” value read?
Its value is -16.5%.

How did the “activity change, negative = inhibition” value turn out when O=C(Cn1cc(/C=N/NC(=O)c2cccc(C(F)(F)F)c2)c2ccccc21)Nc1ccc(F)cc1 was run?
The value was 0.0534%.

For Cc1ccc(NC(=O)CN(C)C(=O)c2cccc(S(=O)(=O)N3CCCC3)c2)cc1, which “activity change, negative = inhibition” value is on record?
The value was 1.78%.

How did the “activity change, negative = inhibition” value turn out when Cc1c(Cl)cccc1NC(=O)CCC(=O)N/N=C/c1ccco1 was run?
Its value is -0.65%.

Which Potency does the source give for CCC(=O)Nc1ccc(-c2ccc(N3CCCCC3)nn2)cc1 here?
Its Potency is 12 µM (active).

COc1ccc(NC(=O)c2ccccc2CC[N+](=O)[O-])cc1 was tested. Which “activity change, negative = inhibition” value did it give?
Its value is 1.33%.

With COc1ccc(NC(=O)CS(=O)(=O)c2ccccc2)cc1 as the compound, how does the “activity change, negative = inhibition” value read?
Its value is -2.89%.

With Cc1cccc(S(=O)(=O)CC(=O)Nc2nc(-c3ccccc3)cs2)c1 as the compound, how does the “activity change, negative = inhibition” value read?
Its value is -15.7%.

With Cc1ccccc1C(=O)N1CCN(c2ccc(NC(=O)c3cccs3)cc2)CC1 as the compound, how does the “activity change, negative = inhibition” value read?
The value was -1.16%.

O=C(Cn1cc(C(=O)c2cccs2)c2ccccc21)NCc1cccs1 was tested. Which Potency did it give?
Its Potency is 19 µM (active).

Which “activity change, negative = inhibition” value does the source give for COc1cc(C(c2c(NC(=O)c3ccco3)sc(C)c2C)N2CCOCC2)cc(OC)c1OC (stereo unspecified) here?
Its value is -0.244%.

How did the “activity change, negative = inhibition” value turn out when COc1ccc(NC(=O)CSc2nc(N)c(-c3ccccc3)c(=O)[nH]2)cc1 was run?
Its value is 8.54%.

Cc1ccc(-c2noc(CSc3nnc(-c4ccncc4)n3-c3ccc(F)cc3)n2)cc1 was tested. Which “activity change, negative = inhibition” value did it give?
Its value is -3.39%.

Which “activity change, negative = inhibition” value does the source give for COc1ccccc1C(=O)NC(=O)COC(=O)c1ccco1 here?
The value was 12.2%.

For COC(=O)c1scc(S(=O)(=O)C(C)(C)C)c1-n1cccc1, which “activity change, negative = inhibition” value is on record?
Its value is -1.66%.

CCOC(=O)c1sc(/N=C/C2=C(O)CC(C)(C)CC2=O)c(C(=O)OCC)c1C was tested. Which Potency did it give?
Its Potency is 19 µM (active).

How did the “activity change, negative = inhibition” value turn out when CCCOC(=O)c1ccc(N2C(=O)c3ccccc3C2=O)cc1 was run?
Its value is -13%.

For CN(CC(=O)Nc1ccc(OC(F)(F)F)cc1)C(=O)C1CCC1, which “activity change, negative = inhibition” value is on record?
Its value is -4%.

With Cn1c(CNc2nc(-c3ccccc3)cs2)nnc1SCC(=O)c1ccccc1 as the compound, how does the “activity change, negative = inhibition” value read?
Its value is -0.577%.

With O=C(c1noc2c1CCCC2)N1CCc2ccccc2C1 as the compound, how does the Potency read?
Its Potency is 16.9 µM (active).

With CC(C)(C)OC(=O)N/N=C/c1cn(-c2ccccc2)nc1-c1cccnc1 as the compound, how does the “activity change, negative = inhibition” value read?
The value was -11.3%.

How did the “activity change, negative = inhibition” value turn out when O=c1c2ccccc2c(-c2ccc(F)cc2)nn1-c1ccc(C(F)(F)F)cc1 was run?
The value was 5.56%.

For Cc1cccc(C)c1NC(=O)CNC(=O)C1CCCC1, which “activity change, negative = inhibition” value is on record?
The value was 4.17%.

How did the “activity change, negative = inhibition” value turn out when COC(=O)CCc1sc(Nc2ccc(Br)cc2)nc1-c1ccc(OC)cc1 was run?
The value was 1.08%.

How did the Potency turn out when O=C(Nc1ccon1)c1sc2ccccc2c1Cl was run?
Its Potency is 7.57 µM (active).

How did the “activity change, negative = inhibition” value turn out when CCC(=O)N1CCc2cc(S(=O)(=O)NC(C(=O)NCCc3ccc(C)cc3)C(C)C)ccc21 (stereo unspecified) was run?
Its value is -4.06%.

With COc1cccc(-c2n[nH]c3c2C(c2cccc(O)c2)N(C)C3=O)c1 (stereo unspecified) as the compound, how does the “activity change, negative = inhibition” value read?
The value was -14.7%.

For COc1ccc(-c2nn(CC(=O)NC3CCCC3)c3c2cnc2ccc(F)cc23)cc1, which “activity change, negative = inhibition” value is on record?
Its value is 5.55%.

For CC(=O)Nc1cccc(Nc2nc(-c3cccs3)nc3ccccc23)c1, which Potency is on record?
The Potency was 23.9 µM (active).

With CCCCc1cc(=O)oc2c(C)c(OCC(=O)N3CCC(C(N)=O)CC3)ccc12 as the compound, how does the “activity change, negative = inhibition” value read?
Its value is 6.74%.

For CCOC(=O)C1CN(S(=O)(=O)c2ccc(F)cc2)C1, which “activity change, negative = inhibition” value is on record?
The value was -0.508%.

How did the “activity change, negative = inhibition” value turn out when C[C@@H](NC(=O)c1nc[nH]c1C(=O)N1CCN(C(=O)OC(C)(C)C)CC1)c1ccccc1 was run?
Its value is 6.17%.

Which Potency does the source give for COc1cc(Cl)ccc1OCc1cc(C(=O)N2CC[C@@H]3CCCC[C@H]3C2)no1 here?
Its Potency is 23.9 µM (active).

COc1ccc(N2CCN(S(=O)(=O)c3ccc4c(c3)N(C(C)=O)CCO4)CC2)cc1 was tested. Which “activity change, negative = inhibition” value did it give?
The value was 1.92%.

For O=C(Nc1ccccn1)C1CCN(S(=O)(=O)c2ccccc2)CC1, which Potency is on record?
Its Potency is 23.9 µM (active).

For CN(Cc1ccccc1)c1nc2c(c(=O)[nH]c(=O)n2C)n1CCSc1nc2ccccc2[nH]1, which “activity change, negative = inhibition” value is on record?
The value was -0.398%.
